Results published in PubChem BioAssay.
Active and inactive are the calls of the source.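 How the source made its calls: active means thallium flux through the channel raised or lowered by more than 3 SD from vehicle-only wells, actives on both sides; inactive means the rest.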

Experiments:
Assay in all cases: BK channel mutant inhibitors and activators – cell-based, U2OS BacMam, thallium flux, beta subunits, selectivity assay, profiling panel (AID 1259406);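 further: initial slope of Thallos dye fluorescence rise after thallium is added; log ratio against the mean of 0.3% DMSO vehicle wells on the same plate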
F380Y = settings: U2OS BacMam BK variants, at 30 µM
F380Y/beta1 = settings: U2OS BacMam BK variants, at 30 µM
F380Y/beta2Delta = settings: U2OS BacMam BK variants, at 30 µM
F380Y/beta4 = settings: U2OS BacMam BK variants, at 30 µM
[1] = target: Calcium-activated potassium channel subunit alpha-1 (Homo sapiens) + Leucine-rich repeat-containing protein 26 (Homo sapiens) (UniProt Q12791+Q2I0M4); settings: U2OS BacMam BK variants, F380Y/Slo1WT/gamma1, at 30 µM
R275C = settings: U2OS BacMam BK variants, at 30 µM
R275C/beta1 = settings: U2OS BacMam BK variants, at 30 µM
R275C/beta2Delta = settings: U2OS BacMam BK variants, at 30 µM
R275C/beta4 = settings: U2OS BacMam BK variants, at 30 µM
R275C/Slo1WT/beta2 = settings: U2OS BacMam BK variants, at 30 µM

Measured: log fold change Tl+ flux

Sequence of Calcium-activated potassium channel subunit alpha-1 (Homo sapiens) + Leucine-rich repeat-containing protein 26 (Homo sapiens) (Q2I0M4 whole entry, looked up, one chain of several): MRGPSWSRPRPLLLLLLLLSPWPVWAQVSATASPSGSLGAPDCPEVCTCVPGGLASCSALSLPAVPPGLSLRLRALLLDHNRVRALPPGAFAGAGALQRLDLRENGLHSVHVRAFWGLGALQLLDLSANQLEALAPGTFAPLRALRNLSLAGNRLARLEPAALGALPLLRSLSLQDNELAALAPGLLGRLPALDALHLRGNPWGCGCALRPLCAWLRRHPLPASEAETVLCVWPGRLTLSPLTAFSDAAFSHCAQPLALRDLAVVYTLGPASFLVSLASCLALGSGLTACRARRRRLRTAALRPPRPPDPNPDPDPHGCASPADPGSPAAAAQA

COc1cc(NC(=S)Nc2cccc(C)n2)c(OC)cc1Cl
inactive: F380Y 0.00134 | F380Y/beta1 -0.00183 | F380Y/beta2Delta 0.043 | F380Y/beta4 0.0519 | [1] -0.00641 | R275C 0.00398 | R275C/beta1 -0.033 | R275C/beta2Delta 0.0321 | R275C/beta4 -0.0698 | R275C/Slo1WT/beta2 -0.00284

O=c1[nH]cnc2scc(-c3cccs3)c12
inactive: F380Y -0.0452 | F380Y/beta1 -0.0118 | F380Y/beta2Delta 0.0191 | F380Y/beta4 0.0165 | [1] -0.0657 | R275C -0.0434 | R275C/beta1 0.00866 | R275C/beta2Delta -0.0381 | R275C/beta4 0.0239 | R275C/Slo1WT/beta2 -0.0542

COC(=O)c1sc(-c2ccc(Cl)cc2)cc1NC(=O)c1ccc2nsnc2c1
inactive: F380Y 0.0226 | F380Y/beta1 0.0354 | F380Y/beta2Delta 0.0206 | F380Y/beta4 0.0283 | [1] 0.00872 | R275C 0.0185 | R275C/beta1 -0.00968 | R275C/beta2Delta -0.0231 | R275C/beta4 -0.00956 | R275C/Slo1WT/beta2 0.0403

CCOC(=O)c1c(N)n(-c2ccc(Cl)cc2)c2nc3ccccc3nc12
inactive: F380Y -0.0102 | F380Y/beta1 0.0245 | F380Y/beta2Delta -0.0247 | F380Y/beta4 0.0204 | [1] 0.0261 | R275C -0.0291 | R275C/beta1 -0.0146 | R275C/beta2Delta -0.0215 | R275C/beta4 0.011 | R275C/Slo1WT/beta2 0.0184

CC(=O)Oc1ccc(OC(C)=O)c2cc3c(OC(C)=O)ccc(OC(C)=O)c3cc12
inactive: F380Y -0.0214 | F380Y/beta1 -0.0286 | F380Y/beta2Delta -0.0254 | F380Y/beta4 0.0175 | [1] 0.0282 | R275C -0.0106 | R275C/beta1 -0.0199 | R275C/beta2Delta -0.0114 | R275C/beta4 -0.0622 | R275C/Slo1WT/beta2 0.0234

O=C(O)CC1(CC(=O)Nc2cccc3nsnc23)CCCCC1
inactive: F380Y 0.0408 | F380Y/beta1 0.0186 | F380Y/beta2Delta 0.0387 | F380Y/beta4 0.0555 | [1] 0.00374 | R275C 0.055 | R275C/beta1 0.00874 | R275C/beta2Delta 0.00584 | R275C/beta4 0.0536 | R275C/Slo1WT/beta2 0.0319

Cc1cc(CNCC(O)C(F)(F)F)no1 (stereo not given)
inactive: F380Y -0.0368 | F380Y/beta1 0.043 | F380Y/beta2Delta -0.0229 | F380Y/beta4 0.06 | [1] 0.018 | R275C 0.0241 | R275C/beta1 -0.0759 | R275C/beta2Delta -0.018 | R275C/beta4 0.0165 | R275C/Slo1WT/beta2 0.0726

CC(C)(C)OC(=O)N1CCC(c2nc(-c3ccc(Cl)s3)cs2)CC1
inactive: F380Y 0.0108 | F380Y/beta1 0.0589 | F380Y/beta2Delta -0.0352 | F380Y/beta4 -0.0115 | [1] -0.0565 | R275C -0.00778 | R275C/beta1 0.0364 | R275C/beta2Delta 0.0302 | R275C/beta4 0.0463 | R275C/Slo1WT/beta2 0.0374

O=C(CC1SC(=NC2CC3C=CC2C3)NC1=O)Nc1ccccc1Cl (stereo not given)
inactive: F380Y 0.0694 | F380Y/beta1 0.0502 | F380Y/beta2Delta 0.0241 | F380Y/beta4 -0.0131 | [1] -0.0156 | R275C 0.0384 | R275C/beta1 0.0688 | R275C/beta2Delta 0.032 | R275C/beta4 0.0398 | R275C/Slo1WT/beta2 -0.0439

Clc1ccc(Sc2cn[nH]c2-c2ccc3c(c2)OCCO3)cc1
inactive: F380Y -0.025 | F380Y/beta1 -0.0285 | F380Y/beta2Delta -0.0116 | F380Y/beta4 0.0103 | [1] -0.102 | R275C 0.0336 | R275C/beta1 -0.00464 | R275C/beta2Delta -0.0611 | R275C/beta4 -0.0292 | R275C/Slo1WT/beta2 -0.0512

CCOC(=O)CN(C=NC#N)c1ccc(OC)cc1
inactive: F380Y -0.0235 | F380Y/beta1 0.0113 | F380Y/beta2Delta -0.0114 | F380Y/beta4 0.0329 | [1] 0.0663 | R275C 0.0146 | R275C/beta1 -0.0574 | R275C/beta2Delta -0.0152 | R275C/beta4 -0.00948 | R275C/Slo1WT/beta2 0.0303

CC(C)(C)c1ccc(Oc2ccc(NC(=O)Nc3cccs3)cn2)cc1
active: F380Y -0.105 | F380Y/beta1 0.131
inactive: F380Y/beta2Delta -0.0118 | F380Y/beta4 0.0598 | [1] 0.0627 | R275C 0.0691 | R275C/beta1 0.0982 | R275C/beta2Delta 0.0026 | R275C/beta4 0.026 | R275C/Slo1WT/beta2 -0.00521

Cc1nn(C)c2ncc(C(N)=O)c(Oc3ccc(Cl)cc3)c12
inactive: F380Y -0.00628 | F380Y/beta1 -0.0132 | F380Y/beta2Delta 0.0115 | F380Y/beta4 0.049 | [1] 0.0214 | R275C -0.017 | R275C/beta1 0.00427 | R275C/beta2Delta 0.0253 | R275C/beta4 -0.0279 | R275C/Slo1WT/beta2 -0.0474

CSc1nnc(SCC(=O)c2ccc3c(c2)OCCO3)s1
active: R275C/beta1 -0.119 | R275C/beta2Delta -0.146 | R275C/beta4 -0.0816
inactive: F380Y -0.00388 | F380Y/beta1 -0.019 | F380Y/beta2Delta -0.0362 | F380Y/beta4 -0.049 | [1] -0.0346 | R275C -0.06 | R275C/Slo1WT/beta2 -0.0418

O=C(O)c1nnn(-c2ccccc2Oc2ccc(Cl)cc2Cl)c1-c1ccccc1
inactive: F380Y 0.0736 | R275C -0.021 | R275C/Slo1WT/beta2 0.0348
active: F380Y/beta1 0.343 | F380Y/beta2Delta 0.17 | F380Y/beta4 0.243 | [1] 0.127 | R275C/beta1 0.297 | R275C/beta2Delta 0.113 | R275C/beta4 0.287

Clc1ccc(-n2nnnc2-c2cccnc2)c(Cl)c1
inactive: F380Y 0.0135 | F380Y/beta1 -0.0393 | F380Y/beta2Delta -0.0638 | F380Y/beta4 0.0275 | [1] 0.00547 | R275C 0.00315 | R275C/beta1 0.0215 | R275C/beta2Delta -0.00811 | R275C/beta4 0.00931 | R275C/Slo1WT/beta2 0.0349

O=C(NC1CCSC1)c1ccccc1NS(=O)(=O)c1ccccc1 (stereo not given)
active: R275C -0.153 | R275C/beta1 -0.151 | R275C/beta2Delta -0.158 | R275C/beta4 -0.0828
inactive: F380Y -0.000365 | F380Y/beta1 -0.00386 | F380Y/beta2Delta -0.00638 | F380Y/beta4 0.00736 | [1] -0.0334 | R275C/Slo1WT/beta2 -0.0155

COC(=O)c1sccc1NN=C(C)c1ccc(NC(=O)C(Cl)Cl)cc1
inactive: F380Y 0.0593 | F380Y/beta1 -0.0356 | F380Y/beta2Delta 0.0103 | F380Y/beta4 -0.0317 | [1] 0.0385 | R275C -0.0133 | R275C/beta1 -0.0386 | R275C/beta2Delta -0.0375 | R275C/beta4 -0.0101 | R275C/Slo1WT/beta2 0.0362

O=C(CN1c2ccccc2Sc2ccccc21)NN=Cc1ccco1
active: F380Y/beta4 -0.113
inactive: F380Y 0.028 | F380Y/beta1 0.0239 | F380Y/beta2Delta -0.0113 | [1] 0.0102 | R275C -0.00994 | R275C/beta1 0.0301 | R275C/beta2Delta -0.0092 | R275C/beta4 0.0737 | R275C/Slo1WT/beta2 0.032

O=C1NC2CC2N1C(=O)OCc1ccccc1 (stereo not given)
inactive: F380Y 0.0285 | F380Y/beta1 -0.00537 | F380Y/beta2Delta 0.0281 | F380Y/beta4 0.054 | [1] -0.0415 | R275C 0.00866 | R275C/beta1 0.00489 | R275C/beta2Delta 0.0219 | R275C/beta4 -0.029 | R275C/Slo1WT/beta2 -0.0313

Cc1cc(N=CN(C)C)c2ccccc2n1
inactive: F380Y 0.0195 | F380Y/beta1 0.00784 | F380Y/beta2Delta 0.0182 | F380Y/beta4 -0.00491 | [1] 0.00683 | R275C 0.0312 | R275C/beta1 0.046 | R275C/beta2Delta 0.0104 | R275C/beta4 0.0114 | R275C/Slo1WT/beta2 -0.0666

O=C(NCCSCc1ccco1)c1cncc(Br)c1
inactive: F380Y 0.0566 | F380Y/beta1 -0.00628 | F380Y/beta2Delta 0.00549 | F380Y/beta4 0.0375 | [1] 0.0375 | R275C -0.0119 | R275C/beta1 0.0315 | R275C/beta2Delta 0.0453 | R275C/beta4 -0.016 | R275C/Slo1WT/beta2 0.024

Cn1c(SCc2ccc(C(F)(F)F)cc2)nnc1C(F)(F)F
active: R275C/beta1 -0.14 | R275C/beta4 -0.153
inactive: F380Y -0.0854 | F380Y/beta1 0.00114 | F380Y/beta2Delta -0.0293 | F380Y/beta4 0.0223 | [1] -0.00125 | R275C -0.0523 | R275C/beta2Delta -0.0607 | R275C/Slo1WT/beta2 -0.00318

Cc1ccc(C(=O)CC(=CC(=C(C#N)c2ccc([N+](=O)[O-])cc2)c2ccc(C)cc2)c2ccccc2)cc1
inactive: F380Y 0.00161 | F380Y/beta1 0.0132 | F380Y/beta2Delta -0.0182 | F380Y/beta4 -0.0433 | [1] -0.0481 | R275C -0.0132 | R275C/beta1 -0.025 | R275C/beta2Delta -0.0508 | R275C/beta4 -0.0482 | R275C/Slo1WT/beta2 -0.0297

COc1ccc(Cl)cc1N1C(=O)C=C(c2ccccc2)C1=O
inactive: F380Y 0.0164 | F380Y/beta1 0.00407 | F380Y/beta2Delta -0.00673 | F380Y/beta4 -0.00456 | [1] 0.00342 | R275C -0.0171 | R275C/beta1 0.056 | R275C/beta2Delta 0.00976 | R275C/beta4 0.0143 | R275C/Slo1WT/beta2 -0.0335

Cc1ncc(CSc2nc(C(C)(C)C)cs2)c(CO)c1O
inactive: F380Y -0.0128 | F380Y/beta1 -0.0261 | F380Y/beta2Delta -0.035 | F380Y/beta4 -0.0366 | [1] -0.0352 | R275C -0.0209 | R275C/beta1 -0.00193 | R275C/beta2Delta 0.0196 | R275C/beta4 0.00379 | R275C/Slo1WT/beta2 -0.00882
